High-throughput results deposited in PubChem BioAssay by several laboratories.
Rows were chosen to be rich in hits. Some 2.5% of all compounds tested hit in one or more screens of this group.
Measles CPE: protection of cells from measles virus; Measles virus-infected cells, CPE protection, absorbance; protection (pct of control), % at 4 µM; hit rate 1.5% among 140,000; in the data active = protection mostly above about 24%, no sharp cut-off; inactive = mostly below about 26%
MRP1 act: MRP-1 activation. H69AR cells + doxorubicin, viability rescue, CellTiter-Glo. viability increase, % at 10 µM. hit rate 0.61% among 140,000;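 active = viability gain under doxorubicin at or above a set limit, the compound median plus 3 SD, cut at about 4.7% in these data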;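 note: MRP-1 overexpressing cells given doxorubicin 25 µM after compound pretreatment; 18-22 h compound pretreatment then 72 h with doxorubicin before readout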
sdo1 growth: compounds rescuing growth of sdo1-depleted yeast, bone marrow failure model; S. cerevisiae sdo1-depleted JHY4D growth rescue, OD600 30 h; active compounds read high; pdr5 snq2 efflux-pump mutant strain; z-score at 10 µM; hit rate 0.21% among 140,000;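 active = z-score above 3 at both the 24 hr and the 30 hr optical density reads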
MRP reversal: reverses drug resistance mediated by MRP | differential viability (reversal), % at 10 µM | hit rate 0.04% among 85,000 | H69AR cells + 2 uM doxorubicin, CellTiter-Glo, 72 h;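 active = viability drop by adding the cancer drug above about 55%, with treated viability meeting a 40% cutoff, limit read from the data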;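 note: larger differential means the compound sensitizes cells more to doxorubicin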
sEH activator: activators of human soluble epoxide hydrolase; P34913; purified human sEH enzymatic activity, activator screen; activation, % at 2 µM; hit rate 0.04% among 91,000; in the data active = activation above about 37%
Target sequence (P34913 whole entry, looked up): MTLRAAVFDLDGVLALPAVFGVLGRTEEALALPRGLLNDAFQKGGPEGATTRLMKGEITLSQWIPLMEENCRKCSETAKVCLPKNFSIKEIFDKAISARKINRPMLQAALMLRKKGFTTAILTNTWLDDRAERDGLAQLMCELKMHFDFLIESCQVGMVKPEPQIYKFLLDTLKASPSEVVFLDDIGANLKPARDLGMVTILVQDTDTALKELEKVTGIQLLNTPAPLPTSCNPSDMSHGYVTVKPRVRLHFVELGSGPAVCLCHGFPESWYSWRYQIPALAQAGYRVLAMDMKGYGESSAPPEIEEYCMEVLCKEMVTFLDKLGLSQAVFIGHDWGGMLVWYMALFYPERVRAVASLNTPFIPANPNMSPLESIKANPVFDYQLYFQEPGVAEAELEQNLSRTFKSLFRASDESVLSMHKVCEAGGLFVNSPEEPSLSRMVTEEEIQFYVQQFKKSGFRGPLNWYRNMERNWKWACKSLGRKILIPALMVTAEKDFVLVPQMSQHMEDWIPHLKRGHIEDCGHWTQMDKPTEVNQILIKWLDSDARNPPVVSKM
sEH inh: blocks human soluble epoxide hydrolase activity; P34913; recombinant human sEH enzymatic activity assay; inhibition, % at 2 µM; hit rate 0.34% among 91,000; AID 707; in the data active = inhibition above about 80%
Each line names hits and unclear results; the compound was inactive in the other large screens.

Cc1cc2oc(C(=O)Nc3ccc(S(=O)(=O)N4CCCC(C)C4)cc3)cc(=O)c2cc1Cl (stereo not given)	none (no result: MRP reversal, sEH activator, sEH inh)
Cc1cc(C)nc(NC(=O)c2c(-c3ccccc3Cl)noc2C)c1	none (no result: MRP reversal, sEH activator, sEH inh)
COc1ccc(S(=O)(=O)N2CCN(C(=O)c3ccco3)CC2)cc1OC	Measles CPE 57.0
O=C(COC(=O)c1c(Cl)cccc1Cl)Nc1cc(Cl)ccc1Oc1ccccc1	MRP1 act 6.6 (no result: MRP reversal, sEH activator, sEH inh)
C/C(=N/NC(=O)Cc1cccn1C)c1ccccc1	none
CC(C)NC(=S)N/N=C/c1cc(Br)ccc1O	MRP1 act 5.0 (no result: MRP reversal, sEH activator, sEH inh)
CCCN1C(=O)/C(=N\OCC(=O)NCC(F)(F)F)c2ccccc21	none (no result: MRP reversal, sEH activator, sEH inh)
Cc1ccc(NC(=O)c2cc(S(=O)(=O)c3ccccc3)ccc2Cl)cc1	none (no result: MRP reversal)
CCCCn1c(SCC(=O)Nc2cc(C(F)(F)F)cc(C(F)(F)F)c2)nnc1C(CC)N(C)C (stereo not given)	none (no result: MRP reversal, sEH activator, sEH inh)
C=CCN1C(c2ccccc2)=CS/C1=C(\C#N)c1nnc2n1CCCCC2	none (no result: sEH activator, sEH inh)
NC(=S)Nc1cccc2cccnc12	none (no result: MRP reversal)
CCCN(CCC)S(=O)(=O)c1ccc(C(=O)Nc2nc(-c3ccccc3)c(C(=O)OCC)s2)cc1	Measles CPE 50.2 (no result: MRP reversal, sEH activator, sEH inh)
S=c1[nH]nc(-c2cccnc2)n1Cc1ccccc1	Measles CPE 50
CN(C)c1ccnc(N(Cc2ccccc2)Cc2ccccc2)c1C#N	none
O=C(N/N=C/c1cccc(O)c1)c1csc2ccccc12	sEH inh 84.0 (no result: MRP reversal)
COc1ccc(C(=O)NCC(=O)OCC(=O)c2cc(OC)c(OC)c(OC)c2)cc1OC	Measles CPE 43.8 (no result: MRP reversal, sEH activator, sEH inh)
Cc1cc(C)n(-c2nc3nonc3nc2Nc2cccc(C)c2C)n1	Measles CPE 31.2 (no result: MRP reversal)
COc1ccc(-c2nc(-c3ccccc3)nc(Cl)c2C#N)cc1	none (no result: MRP reversal)
COC(=O)C1=C(C)NC=C([N+](=O)[O-])C1c1ccc(OC)cc1 (stereo not given)	none (no result: MRP reversal, sEH activator, sEH inh)
NS(=O)(=O)c1cccc(NC(=S)NC(=O)C23CC4CC(CC(C4)C2)C3)c1	Measles CPE 44.3 (no result: MRP reversal, sEH activator, sEH inh)
COC(=O)CCC(=O)COc1ccccc1C#N	Measles CPE 41
O=C(CN1C(=O)c2ccccc2S1(=O)=O)Nc1ccc(S(=O)(=O)N2CCCC2)cc1	none
Cc1cc(=O)oc(C)c1C(=O)NCCCN1CCN(c2ccc(F)cc2)CC1	Measles CPE 43 (no result: MRP reversal)
Fc1ccc(CNC(=S)NC2CCCC2)cc1	none (no result: MRP reversal, sEH activator, sEH inh)
O=C(CC(Nc1ccc(F)cc1)C(=O)O)c1ccccc1 (stereo not given)	none
CCOC(=O)c1cnn2cc(-c3[nH]ncc3[N+](=O)[O-])cnc12	Measles CPE 33.4 (no result: MRP reversal, sEH activator, sEH inh)
COc1ccc(-c2nnc3ccc(SCC(=O)Nc4nc5ccc(C)cc5s4)nn23)cc1OC	Measles CPE 28 (no result: MRP reversal, sEH activator, sEH inh)
CC(C)Oc1ccc(-c2nn(-c3ccccc3)cc2/C=c2\sc3ncnn3c2=O)cc1	MRP1 act 5.8
CC(C)c1nnc(NC(=O)CCC(=O)NCC2CCCO2)s1 (stereo not given)	none
O=C(CN1C(=O)c2ccccc2S1(=O)=O)Nc1ccc(S(=O)(=O)N2CCCCC2)cc1	sEH inh 83.1
O=C1CCCC(=NCc2ccco2)C1	Measles CPE 36 (no result: sEH activator, sEH inh)
CC(NC(=O)c1ccc(Br)cc1)c1ccc2c(c1)CCCC2 (stereo not given)	MRP1 act 5.6 (no result: MRP reversal, sEH activator, sEH inh)
O=C(CN1CCSC1=NCc1ccccc1)c1ccccc1	none (no result: MRP reversal, sEH activator, sEH inh)
COc1ccccc1OCC(=O)Sc1ccc(C)cc1	none
Cc1onc(-c2ccccc2Cl)c1C(=O)Nc1sc2c(c1C(N)=O)CCC(C)C2 (stereo not given)	MRP1 act 4.8
CNc1nc(-c2ccccc2)nc(-c2ccccc2)c1C#N	Measles CPE 61
Cn1cc(Br)c(C(=O)Nc2sc3c(c2C(N)=O)CCC3)n1	none
Cc1cccc(-n2c(CCc3ccccc3)nnc2SCC(=O)c2ccccc2)c1	none (no result: MRP reversal, sEH activator, sEH inh)
CCCCN(C(=O)NC(=O)Nc1ccccc1OC)S(C)(=O)=O	Measles CPE 27.9
CC(=O)Nc1ccccc1C(=O)C(=O)Nc1cccc(F)c1	sEH activator 39 (no result: Measles CPE, MRP1 act, sdo1 growth, MRP reversal)
O=C(CCC(=O)Nc1nnc(C2CCCCC2)s1)NCC1CCCO1 (stereo not given)	Measles CPE 65
Cc1ccc2nc(-c3ccccn3)cc(C(=O)NC3CCN(C)CC3)c2c1	Measles CPE 67.3
C=CCn1c(COc2ccc(Cl)cc2)nnc1SCC(=O)N/N=C/c1cccc(O)c1	none (no result: MRP reversal)
C/C(=N\NC(=O)Cc1cccn1C)c1cccc2ccccc12	sEH inh 82.4
Clc1ccc2[nH]c3c(NCCCN4CCOCC4)ncnc3c2c1	Measles CPE 44 (no result: sEH activator, sEH inh)
CC(C)OC(=O)c1cc2c(ccn2C)n1CC(=O)N(Cc1ccccc1)c1ccc(F)cc1	Measles CPE 56 (no result: MRP reversal, sEH activator, sEH inh)
COc1ccc2o/c(=N/NC(=S)Nc3ccccc3)c(C(N)=O)cc2c1	none (no result: MRP reversal, sEH activator, sEH inh)
CCCCOc1ccc(C(C)NC(=O)C2CCCN(S(=O)(=O)CC)C2)cc1 (stereo not given)	Measles CPE 38
COc1cccc(/C=N/NC(=O)C(=O)NCc2ccco2)c1O	MRP1 act 6.0 (no result: MRP reversal)
COc1ccc2oc(=O)c(C(=O)N3CCN(C45CC6CC(CC(C6)C4)C5)CC3)cc2c1	none (no result: Measles CPE, MRP1 act, sdo1 growth, sEH activator, sEH inh)
Cc1ccc(NC(=O)CCSc2nnnn2-c2ccc3c(c2)OCO3)cc1C	MRP1 act 6.2
O=C(NCCC1=CCCCC1)C1CCN(C(=O)Nc2ccccc2)CC1	none
O=C(COc1ccc(S(=O)(=O)NC2CCCCC2)cc1)N1CCN(c2cccc(Cl)c2)CC1	none
Cc1cc(N(CCO)CCO)ccc1C(c1ccc(N(CCO)CCO)cc1C)c1ccccc1Cl	none (no result: MRP reversal, sEH activator, sEH inh)
Cc1cc(C(=O)CN2C(=O)NC3(CCCc4sccc43)C2=O)c(C)n1-c1ccc(Cl)cc1 (stereo not given)	Measles CPE 38.8 (no result: MRP reversal, sEH activator, sEH inh)
CC(C)(Nc1ccccc1)C(=O)c1ccccc1	Measles CPE 32 (no result: MRP reversal, sEH activator, sEH inh)
O=c1c2c3n(c(=S)nc2[nH]n1-c1ccccc1)CCCCC3	none
O=C(NCC1CCCO1)C(c1cccs1)N(C(=O)c1ccc(-c2ccccc2)[nH]1)C1CCCC1 (stereo not given)	Measles CPE 51 (no result: MRP reversal, sEH activator, sEH inh)
Cc1cc(SCC(=O)Nc2cccc(S(=O)(=O)NC3=NCCCCC3)c2)c(C)cc1Br	Measles CPE 28 (no result: MRP reversal, sEH activator, sEH inh)
CCCCn1c(SCC(=O)NCc2ccccc2)nc2ccc(N3CCOCC3)cc2c1=O	none
COc1ccccc1NC(=O)c1sc2nc(-c3ccco3)ccc2c1N	MRP1 act 8.3
O=C(NCCC1=CCCCC1)C1CCCN(S(=O)(=O)c2ccc(F)cc2)C1 (stereo not given)	none
O=[N+]([O-])c1cc(/C=N/n2c(-c3cccnc3)n[nH]c2=S)ccc1Cl	Measles CPE 28.6 (no result: MRP reversal, sEH activator, sEH inh)
CS(=O)(=O)N(Cc1ccccc1)c1ccc(C(=O)NCc2cccnc2)cc1	none
O=C(NCCC1=CCCCC1)C1CCCN(S(=O)(=O)c2ccccc2)C1 (stereo not given)	sEH inh 83.8
COC(=O)[C@@H](NC(=O)Nc1ccc(OC(F)(F)F)cc1)C(C)C	none
CCN(CC)S(=O)(=O)c1ccc2[nH]c(=O)cc(C(=O)Nc3ccc(C)c(S(=O)(=O)N(CC)CC)c3)c2c1	none (no result: MRP reversal, sEH activator, sEH inh)
CC(C)[C@H](NC(=O)Nc1cccc(C(F)(F)F)c1)C(=O)O	Measles CPE 27
